Values joined by “and” are separate entries in the source; they are usually repeats but may differ in a detail not shown here. Equal entries are not always repeated. Inconclusive results are not listed. Unmarked numbers belong to inactive results. Active and inactive are the calls of the source. Unless noted, calls come from the whole dose curve; as a rule, active = well fitted curve in the direction sought with a large enough effect; inconclusive = small, poorly fitted or top-dose-only effect, or another doubt; inactive = no such curve, though single readings can be large; an effect the other way counts as inactive or inconclusive.
What was measured:
[1] = target: Cellular tumor antigen p53 (Homo sapiens) (UniProt P04637); assay: Primary qHTS for small molecule compounds that upregulate eGFP-tagged delta133p53alpha (in N-terminal) cells. (AID 2060322); conditions: NCI-H358 eGFP-delta133p53alpha fluorescence, 24 h; activation: active compounds read high; note: nearly all actives have a fitted effect of over 75% in size; note: potency is the fitted concentration of half-maximal effect;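 for activation: series mostly up to about 56 µM; 0% = DMSO vehicle and 100% = reference activator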
Chain of Cellular tumor antigen p53 (Homo sapiens) (P04637 whole entry, looked up): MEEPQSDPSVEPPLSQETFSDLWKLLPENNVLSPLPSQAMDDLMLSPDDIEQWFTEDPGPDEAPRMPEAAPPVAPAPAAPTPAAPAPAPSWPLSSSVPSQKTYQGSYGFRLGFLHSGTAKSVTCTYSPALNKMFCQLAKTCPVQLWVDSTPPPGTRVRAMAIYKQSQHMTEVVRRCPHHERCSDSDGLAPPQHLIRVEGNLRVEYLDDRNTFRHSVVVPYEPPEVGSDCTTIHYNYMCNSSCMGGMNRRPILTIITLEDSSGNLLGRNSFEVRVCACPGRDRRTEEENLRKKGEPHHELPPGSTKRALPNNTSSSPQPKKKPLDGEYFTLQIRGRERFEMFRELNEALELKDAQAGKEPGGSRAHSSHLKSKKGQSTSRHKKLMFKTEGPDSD
In short: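 NCI-H358 cells pre-induced 24 h with 10 ng/ml doxycycline to express N-terminal eGFP-delta133p53alpha, then dosed 24 h at 37C without doxycycline; fixed, Hoechst-stained, GFP intensity by laser scanning cytometry, normalized to DMSO (0%) and 57.5 uM 5-azacytidine (100%).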

[2] = qHTS for Inhibitors of the Aldehyde Dehydrogenase Family (ALDH1A2, ALDH1A3, ALDH2, ALDH3A1) (AID 2061307); note: nearly all actives have a fitted effect of over 50% in size; for Potency: test system not described further here; potency is the fitted concentration of half-maximal effect
[3] = target: Aldehyde dehydrogenase, mitochondrial (Homo sapiens) (UniProt P05091); assay: qHTS for Inhibitors of the Aldehyde Dehydrogenase Family (ALDH2) Primary screen (AID 2061308); note: nearly all actives have a fitted effect of over 55% in size; note: potency is the fitted concentration of half-maximal effect
[4] = target: Retinal dehydrogenase 2 (Homo sapiens) (UniProt O94788); assay: qHTS for Inhibitors of the Aldehyde Dehydrogenase Family (ALDH1A2) Confirmation screens (AID 2061314); note: nearly all actives have a fitted effect of over 65% in size; note: potency is the fitted concentration of half-maximal effect
[5] = target: Retinaldehyde dehydrogenase 3 (Homo sapiens) (UniProt P47895); assay: qHTS for Inhibitors of the Aldehyde Dehydrogenase Family (ALDH1A3) Primary screen (AID 2061315); note: potency is the fitted concentration of half-maximal effect
[6] = target: Retinaldehyde dehydrogenase 3 (Homo sapiens) (UniProt P47895); assay: qHTS for Inhibitors of the Aldehyde Dehydrogenase Family (ALDH1A3) Confirmatory screens (AID 2061311); note: potency is the fitted concentration of half-maximal effect; nearly all actives have a fitted effect of over 60% in size
[7] = target: Aldehyde dehydrogenase 1A1 (Homo sapiens) (UniProt P00352); assay: qHTS for Inhibitors of the Aldehyde Dehydrogenase Family (ALDH1A1) Confirmatory screens (AID 2061316); note: nearly all actives have a fitted effect of over 65% in size; note: potency is the fitted concentration of half-maximal effect
[8] = target: Retinaldehyde dehydrogenase 3 (Homo sapiens) (UniProt P47895); assay: qHTS for Inhibitors of the Aldehyde Dehydrogenase Family (ALDH1A3) Validation screen (AID 2061312); note: nearly all actives have a fitted effect of over 45% in size; note: potency is the fitted concentration of half-maximal effect
[9] = BET inhibitor-based combinations targeting novel dependencies in MECOM-rearranged (r) AML: OCI-AML3 cell line (AID 2202232); conditions: Potency: OCI-AML3 viability; note: potency is the fitted concentration of half-maximal effect; nearly all actives have a fitted effect of over 35% in size
In short: (§1)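 A 48 hr incubation preceded viability reading by CellTiter-Glo, with 15 min room-temperature development. Dose series had 11 points; normalization used DMSO and empty wells; AUC was computed and mean-centered per line as Z-AUC.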

[10] = BET inhibitor-based combinations targeting novel dependencies in MECOM-rearranged (r) AML: MV-4-11 cell line (AID 2202233); note: potency is the fitted concentration of half-maximal effect; nearly all actives have a fitted effect of over 45% in size
In short: (§2)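 Each compound is tested in an 11-point concentration series against 500 seeded cells/well for 48 hr. The luminescent viability signal is normalized to DMSO and blank wells, then reduced to AUC and a cell-line-centred Z-AUC.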

[11] = BET inhibitor-based combinations targeting novel dependencies in MECOM-rearranged (r) AML: UCSD-AML1 cell line (AID 2202235);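 note: series mostly up to about 46 µM; plate controls were DMSO vehicle wells for no effect and blank wells for full effect; nearly all actives have a fitted effect of over 40% in size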
In short: as §2

[12] = target: Aldehyde dehydrogenase, mitochondrial (Homo sapiens) (UniProt P05091); assay: qHTS for Inhibitors of the Aldehyde Dehydrogenase Family (ALDH2) Confirmatory screens (AID 2061303; active = well fitted inhibition curve with a large enough effect; title and protocol of this record describe different tests; note: nearly all actives have a fitted effect of over 45% in size; note: potency is the fitted concentration of half-maximal effect)
[13] = BET inhibitor-based combinations targeting novel dependencies in MECOM-rearranged (r) AML: SET-2 cell line (AID 2202231); conditions: SET-2 AML cells viability, CellTiter-Glo luminescence, 48 h; viability: active compounds read low, concentration not given here; note: potency is the fitted concentration of half-maximal effect; nearly all actives have a fitted effect of over 35% in size
In short: as §1

[14] = BET inhibitor-based combinations targeting novel dependencies in MECOM-rearranged (r) AML: HNT-34 cell line (AID 2202234); note: potency is the fitted concentration of half-maximal effect; nearly all actives have a fitted effect of over 35% in size
In short: as §2

[15] = BET inhibitor-based combinations targeting novel dependencies in MECOM-rearranged (r) AML: AML-191 cell line (AID 2202236; note: potency is the fitted concentration of half-maximal effect; nearly all actives have a fitted effect of over 35% in size)
In short: as §1

[16] = BET inhibitor-based combinations targeting novel dependencies in MECOM-rearranged (r) AML: AML-194 cell line (AID 2202237; note: potency is the fitted concentration of half-maximal effect; nearly all actives have a fitted effect of over 40% in size)
In short: as §1

Compound: COc1cccc(CNC(=O)Nc2nc(-c3ccncc3)cs2)c1
- activation [1]: -8.04%
- Potency [2]: 2.01 µM (active)
- Potency [3]: inactive
- Potency [4]: 5.65 µM (active)
- Potency [5]: inactive

Compound: O=C(NCCCCCCCCNC(=O)C(Cl)Cl)C(Cl)Cl
- activation [1]: -0.333%
- Potency [2]: 8.91 µM (active)

Compound: CCOC(=O)c1cnn(-c2ccc(NC(=O)C(Cl)=C(Cl)Cl)cc2)c1C(F)(F)F
- Potency [1]: 19 µM (active)
- Potency [2]: 4.47 µM (active)
- Potency [3]: 4.47 µM (active)
- Potency [6]: 7.08 µM (active)
- Potency [4]: 0.634 µM (active)
- Potency [5]: inactive
- Potency [7]: 4 µM (active)

Compound: S=C(NCc1ccc2c(c1)OCO2)N1CCN(c2ncnc3c2oc2ccccc23)CC1
- activation [1]: 8.81% and -14.3%
- Potency [2]: 1.58 µM (active)
- Potency [3]: inactive
- Potency [8]: inactive
- Potency [4]: 11.3 µM (active)
- Potency [5]: inactive
- Potency [7]: inactive
- Potency [9]: 2.95 µM (active)
- Potency [10]: 16.6 µM (active)
- Potency [11]: inactive

Compound: Nc1cccc(CNC(=O)c2ccc(Oc3ccc(OCc4cccc(F)c4)cc3)nc2)c1
- activation [1]: -6.68%
- Potency [12]: inactive
- Potency [8]: inactive
- Potency [4]: inactive
- Potency [5]: inactive

Compound: C=CC(C)(O)CC/C=C(\C)C1CC=C(C)C(=O)O1 (centres undefined)
- activation [1]: -9.82%
- Potency [2]: inactive
- Potency [3]: inactive
- Potency [6]: 22.5 µM (active)
- Potency [5]: 14.1 µM (active)

Compound: O=C(/C=C/c1ccc(O)c(O)c1)O[C@H]1[C@H](OC2CCCCC2O)O[C@H](CO)[C@@H](O)[C@@H]1O (some centres undefined)
- activation [1]: 5.36%
- Potency [2]: inactive
- Potency [3]: inactive
- Potency [6]: 11 µM (active)

Compound: COc1ccc(CNC(=O)Nc2ncc([N+](=O)[O-])s2)cc1
- Potency [1]: 33.8 µM (active)
- Potency [2]: 3.16 µM (active)
- Potency [3]: inactive
- Potency [6]: 14.2 µM (active)
- Potency [4]: 12.7 µM (active)
- Potency [5]: inactive
- Potency [13]: 26.3 µM (active)
- Potency [10]: 18.6 µM (active)
- Potency [14]: 20.9 µM (active)
- Potency [15]: 23.5 µM (active)
- Potency [16]: 26.3 µM (active)

Compound: CN1CCN(C(=O)CN[C@@H]2C[C@H]2c2ccc(OCc3ccccc3)cc2)CC1
- activation [1]: 68.2%
- Potency [12]: 14.1 µM (active)
- Potency [6]: 3.98 µM (active)
- Potency [8]: 1.41 µM (active)
- Potency [7]: 20.1 µM (active)

Reference: PubChem BioAssay (NCATS)
